# DAX1 inh-1 – inhibitors of DAX1 repression of SF-1 activated StAR promoter. HEK293T StAR-luciferase reporter, SF-1/DAX-1 repression relief. inhibition, % at 6.8 µM. 370,000 compounds, 1.1% hits. AID 652010;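 active means inhibition above the mean over all tested compounds plus 3 SD, cut at about 3.6% in these data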;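 further: 0% = DAX-1 cells with DMSO and 100% = cells lacking DAX-1 with DMSO; higher inhibition means more luminescence from relief of DAX-1 repression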
# ssDAF-12 act – S. stercoralis DAF-12 activation, primary screen; AID 652126; HEK293 ssDAF-12/GRIP1 lit1-tk-luc reporter, luminescence; % of 3 µM dafachronic acid response; 370,000 compounds, 1% hits; activation, % at 6.8 µM;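 active means activation above the mean over all tested compounds plus 3 SD, cut at about 0.9% in these data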;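 further: 0% = DMSO-only wells and 100% = 3 µM delta7-dafachronic acid wells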
# hgDAF12 agonist – agonists of H. glycines DAF-12 nuclear receptor; activation, % at 6.8 µM; HEK293 GAL4-hgDAF12 UAS-luciferase reporter, agonist luminescence; normalized to butyrate control; 370,000 compounds, 1.8% hits;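 active means activation above a cutoff set at the mean of all screened compounds plus 3 SD, cut at about 10% in these data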;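 further: 0% = DMSO wells and 100% = sodium butyrate wells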
# AHR activator – human AHR activation | AHR-responsive luciferase reporter cells, luminescence | 320,000 compounds, 2.5% hits | activation, % at 5 µM | P35869 | AID 2796; in the data active means activation above about 47%;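 further: 0% = vehicle wells and 100% = reference agonist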
# DAX1 inh-2 – NR0B1 (DAX1) inhibition | 340,000 compounds, 0.99% hits | HEK293 Gal4-DAX1 luciferase reporter, luminescence | inhibition, % at 6.75 µM;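 active means inhibition above the mean over all tested compounds plus 3 SD, cut at about 4.2% in these data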;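 further: 0% = DAX1-transfected cells with DMSO and 100% = empty-vector control cells with DMSO; inhibition shows as a rise in luminescence from relieved DAX1 repression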
# Target sequence (P51843 207-470 limits assumed): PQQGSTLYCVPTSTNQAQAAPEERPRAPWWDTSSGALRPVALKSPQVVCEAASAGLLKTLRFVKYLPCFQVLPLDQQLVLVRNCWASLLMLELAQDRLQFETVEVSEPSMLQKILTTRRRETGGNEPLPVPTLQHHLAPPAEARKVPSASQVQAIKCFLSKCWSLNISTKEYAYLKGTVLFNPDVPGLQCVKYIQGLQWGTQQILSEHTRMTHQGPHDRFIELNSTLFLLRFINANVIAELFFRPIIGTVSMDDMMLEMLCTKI
# hcDAF12 agonist – activates DAF-12 receptor from parasite H. contortus; HEK293 hcDAF-12 lit1-tk-luc reporter, luminescence; 0% DMSO, 100% Δ7-dafachronic acid; activation, % at 6.8 µM; 370,000 compounds, 1.4% hits;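 active means activation above the mean of all tested compounds plus 3 SD, cut at about 5.5% in these data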;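 further: 100% = response to 3 µM Δ7-dafachronic acid high control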
# * = called active by the depositor; / = not tested or not shown. Shown are actives, neighbours in structure and some others; about 5.7% of the full set was active somewhere.
SMILES,DAX1 inh-1,ssDAF-12 act,hgDAF12 agonist,AHR activator,DAX1 inh-2,hcDAF12 agonist
CC(C)CC(NC(=O)CCl)c1ccccc1 (centres undefined),-0.6,-1.3,-1.4,-0.1,-0.4,-2.3
COc1ccc(C)cc1NC(=O)c1cc2ccccc2o1,0.3,1.6*,4.8,11.3,1.7,6.0*
N#Cc1ccc(N2Cc3ccccc3C2=NC(=O)c2cccs2)cc1,1.3,-1.6,3.5,-1.8,-1.5,1.1
CCOc1ccc(NC(=O)c2ccc(NC(=O)COC(=O)Cc3ccc(OC)cc3)cc2)cc1,0.9,-0.5,4.7,8.7,0.5,-0.3
O=C(CSc1ccccc1F)Nc1ccc(N2CCOCC2)cc1,-2.5,-0.5,11.8*,1.5,1.0,1.2
CCCC(=O)N1CCC1(C)C(=O)Nc1cc(OC)c(OC)c(OC)c1 (centres undefined),-0.7,-1.2,0.6,/,/,0.0
Cc1ccc(C)c(C2=CSC3=NCCN23)c1,-0.7,-0.4,0.9,11.6,0.4,6.2*
CCc1c(O)c(-c2ccccc2)c(=O)n(-c2ccccn2)c1-c1ccccc1,0.7,0.4,-2.7,-1.4,0.3,-0.5
O=C(O)CCC(=O)N1CCN(c2ccc(C(=O)c3ccc(F)cc3)cc2)CC1,-0.7,-0.7,2.9,1.4,-0.6,-0.7
COC(=O)c1cc2sccc2n1CC(=O)Nc1cccc(SC)c1,-0.6,-0.8,-0.3,2.1,-0.1,-1.1
Cc1cc(/C=C(\C#N)C(=O)NCCc2c[nH]c3ccccc23)c(C)n1C,-0.8,-1.5,-2.2,5.0,-0.9,-3.0
COc1ccccc1Oc1ccc(N/C=C/C(=O)c2ccco2)cc1,2.3,-1.2,8.9,16.5,1.4,4.0
Cc1ccc(-c2nc3ncccn3c2NC(=O)c2ccc(F)cc2)cc1,-1.0,-1.4,1.5,/,/,-1.4
Cc1nc(SCC(=O)Nc2ccc(N3CCOCC3)cc2)nc(C)c1C,0.0,-1.3,-0.8,3.7,0.1,-1.8
CC1(C)Cc2nc(-c3ccccc3)nc(NNC(=O)c3ccco3)c2CO1,-0.2,-1.1,-3.4,21.2,0.8,3.3
COc1cc(-c2cc(C(=O)O)c3cc4ccccc4cc3n2)cc(OC)c1OC,-1.1,0.1,0.5,/,0.6,-0.7
CC(C)c1ccccc1OCC(=O)N1CCCCCCC1,0.0,-1.0,1.2,0.0,-0.4,-2.9
O=C(Nc1c(Cl)cc(Cl)cc1-c1nc2ccccc2s1)c1ccc(Br)o1,-0.8,-1.5,4.4,60.5*,-1.4,1.4
Nc1ccccc1O,/,/,/,73.6*,0.5,/
Cn1c(-c2ccc(C=O)s2)nc2ccccc21,0.2,-0.4,12.0*,1.9,0.2,2.7
Cc1cccc(NCC(=O)N/N=C\c2c[nH]c3ccccc23)c1,-0.6,-1.0,2.8,77.5*,-0.1,1.5
O=C(Nc1nnc(SCc2ccccc2)s1)C1=COCCO1,2.1,-0.3,4.0,10.0,0.0,2.6
Cc1ccc(NC(=O)c2cc(-c3ccco3)on2)cc1C,-0.2,-0.2,12.5*,-5.4,2.4,1.7
CC(C)NC(=O)C1CCN(C2CCN(C(=O)c3cc4c(s3)CCCCC4)CC2)CC1,-0.7,-1.2,-0.5,-1.1,-3.3,0.6
Cc1cc(C)c(C#N)c(SCc2nc3ccccc3c(=O)[nH]2)n1,2.3,0.5,9.6,51.4*,0.3,3.4
SMILES,DAX1 inh-1,ssDAF-12 act,hgDAF12 agonist,AHR activator,DAX1 inh-2,hcDAF12 agonist
Cc1ccc(N=Nc2c(O)ccc3n[nH]nc23)cc1,0.2,-0.9,7.2,/,0.2,2.9
O=C(NCCc1c[nH]c2ccccc12)C(=O)NCC1OCCCN1S(=O)(=O)c1cccs1 (centres undefined),-0.5,2.2*,-0.9,9.3,0.3,0.2
COc1ccc(S(=O)(=O)Nc2cc(Sc3ncn[nH]3)c(O)c3ccccc23)cc1,-5.4,-2.9,-13.1,/,/,-5.1
O=C(CN1CCCc2ccccc21)N/N=C/c1ccccc1O,-0.4,-1.4,-2.0,47.4*,0.2,1.9
CC(=O)Nc1ccc(S(=O)(=O)C(C#N)c2nc3ccccc3nc2NCCCO)cc1 (centres undefined),0.2,-1.5,-2.8,4.0,5.3*,-2.2
O=C(COc1ccccc1)NNc1nc2ccccc2s1,-1.6,-2.1,-9.3,50.0*,6.5*,-3.2
O=C(O)C[C@H]1c2cc(F)ccc2S(=O)(=O)N1Cc1ccccc1,-0.1,-1.2,2.6,-3.2,0.8,-0.3
Cc1cc(C)nc(SCCc2ccncc2)n1,0.3,-1.2,1.4,14.1,-0.7,-1.3
Cc1ccccc1NC(=S)c1nc2ccccc2[nH]1,-0.2,1.2*,8.1,47.0*,0.3,5.8*
Cn1c(=O)n(CCc2ccccc2)c(=O)c2c1nc1n2CCN1Cc1ccco1,0.5,-0.7,-2.4,66.4*,-1.5,1.8
Cc1cccc(-c2nc(-c3ccncc3)no2)c1,1.8,0.5,10.8*,3.7,5.3*,2.9
CCOc1cccc(C(=O)Nc2cccc(C(=O)NCC(C)C)c2)c1,-0.5,-1.1,4.7,71.1*,-1.7,-1.3
CCCOc1cccc(C(=O)Nc2cccc(NC(=O)c3ccco3)c2)c1,-1.4,-0.9,-0.4,47.7*,-1.0,-1.3
COc1ccc(N2CCN(CC(=O)NC(C)c3ccccc3)CC2)cc1 (centres undefined),0.1,0.8,-1.2,4.8,-1.9,-0.6
CC(=O)c1ccc(NC(=S)N2CCN(CCO)CC2)cc1,-0.3,-1.0,-0.4,3.4,4.8*,-0.7
COc1ccc(OCc2cccc(C(=O)O)c2)cc1,1.0,0.2,5.4,-7.5,-6.3,5.8*
O=C(NCc1ccc2c(c1)OCO2)c1ccc(CN2CCc3ccccc3C2)cc1,0.4,-1.7,0.1,-1.4,0.2,-1.7
O=C(c1cc(COc2ccc(F)cc2F)on1)N1CCSCC1,3.2,-1.0,12.2*,-0.1,0.8,1.5
COc1ccc(C)cc1NC(=O)C(OC(=O)CNC(=O)c1cc(C)cc(C)c1)c1ccccc1 (centres undefined),0.2,-1.6,1.0,67.4*,-0.9,-0.7
O=C1C(C=NCCCn2ccnc2)=C(O)c2ccccc21,0.0,-1.1,2.5,47.6*,0.6,3.9
COc1cc(C2c3cc4c(cc3C(O)C3COCC23)OCO4)cc(OC)c1OC (centres undefined),-0.4,-1.1,4.5,/,1.5,-0.8
COc1ccc(OCC(=O)Nc2cccc(NC(=O)COc3ccc(OC)cc3)n2)cc1,0.9,-1.0,9.1,1.6,-0.8,-0.9
COc1ccc(Nc2nc(-c3ccc4c(c3)NC(=O)CO4)cs2)cc1,-0.5,-2.4,1.0,40.9,0.1,0.2
CC1=C/C(=N\NC(=S)NCCc2ccccc2)CC(C)(C)C1,1.6,-1.1,5.4,3.6,1.4,4.8

# Source: PubChem (The Scripps Research Institute Molecular Screening Center)
